Test results published in PubChem BioAssay (NCI).
The panel holds about 79,000 compounds, 15% with a hit somewhere; the sample as a whole holds those more often. Active and inactive are the calls of the source. No stated cut-off is given here; in the data, active means growth inhibition above about 70%; inactive means the rest.

Assays:
[1] = NCI Yeast Anticancer Drug Screen. Data for the rad52 strain (AID 147);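 further: 0% = growth of vehicle-treated control cultures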; conditions: S. cerevisiae rad52 mutant growth inhibition, stronger effect = higher value
Summary of the method: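 Screen used a yeast mutant impaired in DNA repair. After compound exposure, growth was measured. Values reflect inhibition compared with vehicle-treated cells.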

[2] = NCI Yeast Anticancer Drug Screen. Data for the wt1 strain (AID 149);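 further: 0% = growth of vehicle-treated wt1 cultures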; conditions: S. cerevisiae wt1 strain (SPY 50644) growth inhibition, stronger effect = higher value
Summary of the method: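 Each compound is tested on wt1 yeast and the loss of growth versus vehicle gives the inhibition value.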

[3] = NCI Yeast Anticancer Drug Screen. Data for the rad50EPP+ strain (AID 151);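 further: 0% = growth of vehicle-treated control cultures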; conditions: S. cerevisiae rad50 mutant strain, stronger effect = higher value
Summary of the method: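 Exposing the rad50EPP+ strain to each compound, growth was compared with vehicle-only cultures to give inhibition.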

[4] = NCI Yeast Anticancer Drug Screen. Data for the mgt1 strain (AID 153); conditions: S. cerevisiae mgt1 mutant growth inhibition, stronger effect = higher value
Summary of the method: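 Genetically defined yeast (mgt1) treated with compound; inhibition of growth expressed against vehicle-treated controls.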

[5] = NCI Yeast Anticancer Drug Screen. Data for the rad50 strain (AID 155);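 further: 0% = growth of vehicle-only cultures of the same strain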; conditions: S. cerevisiae rad50 strain growth inhibition, stronger effect = higher value
Summary of the method: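 Vehicle-treated cultures provide the reference for the growth inhibition reported for compound-exposed, repair-deficient yeast.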

[6] = NCI Yeast Anticancer Drug Screen. Data for the mec2-1 strain (AID 157); conditions: S. cerevisiae mec2-1 strain, stronger effect = higher value
Summary of the method: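 Readout is yeast growth inhibition, normalised to vehicle-treated controls, in the mec2-1 strain exposed to compound.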

[7] = NCI Yeast Anticancer Drug Screen. Data for the rad14 strain (AID 159);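 further: 0% = growth of vehicle-treated control cultures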; conditions: S. cerevisiae rad14 strain growth inhibition, stronger effect = higher value
Summary of the method: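 Inhibition of growth is reported for a repair-deficient yeast mutant following compound treatment, calculated relative to cultures that received vehicle.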

[8] = NCI Yeast Anticancer Drug Screen. Data for the sgs1 mgt1 strain (AID 161);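 further: 0% = growth of cultures given vehicle only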; conditions: S. cerevisiae sgs1 mgt1 strain, stronger effect = higher value
Summary of the method: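 This yeast growth screen uses a strain with defined DNA-repair lesions; compound-treated growth is compared with vehicle-treated growth.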

[9] = NCI Yeast Anticancer Drug Screen. Data for the CLN2oe strain (AID 163);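 further: 0% = growth of vehicle-only control cultures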; conditions: S. cerevisiae CLN2oe strain, stronger effect = higher value
Summary of the method: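 Values reflect how much compound exposure reduced yeast growth, referenced to vehicle-exposed cells. Assay organism is a strain with a defined genetic change affecting cell-cycle control.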

[10] = NCI Yeast Anticancer Drug Screen. Data for the cln2 rad14 strain (AID 165);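 further: 0% = growth equal to vehicle treated cultures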; conditions: S. cerevisiae cln2 rad14 strain, stronger effect = higher value
Summary of the method: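 Relative to vehicle controls, growth inhibition of compound-treated cln2 rad14 yeast was recorded.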

[11] = NCI Yeast Anticancer Drug Screen. Data for the bub3 strain (AID 167); conditions: S. cerevisiae bub3 mutant strain, stronger effect = higher value
Summary of the method: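 Mutant yeast screening strain plus compound; vehicle-treated cultures serve as the 0% inhibition reference.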

[12] = NCI Yeast Anticancer Drug Screen. Data for the wt2 strain (AID 169); conditions: S. cerevisiae wt2 strain growth inhibition, stronger effect = higher value
Summary of the method: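 Values express reduction in yeast growth under compound treatment, referenced to vehicle-treated cells.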

[13] = NCI Yeast Anticancer Drug Screen. Data for the mlh1 strain (AID 171);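 further: 0% = growth of vehicle-treated control cultures of the same strain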; conditions: S. cerevisiae mlh1 strain growth inhibition, stronger effect = higher value
Summary of the method: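 Steps: expose the defined-mutant yeast strain to compound; expose a parallel culture to vehicle; measure growth; express compound effect as inhibition relative to the vehicle culture.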

[14] = NCI Yeast Anticancer Drug Screen. Data for the sgs1 strain (AID 173);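 further: 0% = growth of vehicle-only control cultures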; conditions: S. cerevisiae sgs1 mutant, stronger effect = higher value
Summary of the method: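 Treat defined-mutant yeast with compound; measure growth; calculate inhibition relative to vehicle-treated cells.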

[15] = NCI Yeast Anticancer Drug Screen. Data for the mlh1 rad18 strain (AID 175); conditions: S. cerevisiae mlh1 rad18 strain growth inhibition, stronger effect = higher value
Summary of the method: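 Test agents were incubated with a yeast strain of defined genotype (DNA damage repair defect). Inhibition of growth was derived by comparison with vehicle-exposed cultures.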

[16] = NCI Yeast Anticancer Drug Screen. Data for the rad18 strain (AID 177); conditions: S. cerevisiae rad18 mutant growth inhibition, stronger effect = higher value
Summary of the method: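 A genetically defined yeast mutant impaired in DNA damage repair was treated with test compounds, then its growth was measured against cultures receiving vehicle alone.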

[17] = at 5.0 µM (retest, dose inferred, filed as 0.5)
[18] = at 50.0 µM (retest, dose inferred, filed as 5.0)

Measured: growth inhibition

NNc1c(F)c(F)cc(F)c1F
active: [3]; at 100.0 µM 82% | [11]; [18] 70% | [11]; at 50.0 µM 84.6%
inactive: [1]; at 1.2 µM -11% | [1]; at 3.7 µM -19% | [1]; at 11.0 µM -21% | [1]; at 33.0 µM -11% | [1]; at 100.0 µM 21% | [2]; at 1.2 µM -28% | [2]; at 3.7 µM -27% | [2]; at 11.0 µM -20% | [2]; at 33.0 µM -26% | [2]; at 100.0 µM -14% | [3]; at 1.2 µM 2% | [3]; at 3.7 µM -1% | [3]; at 11.0 µM 21% | [3]; at 33.0 µM 54% | [4]; at 1.2 µM -17% | [4]; at 3.7 µM -23% | [4]; at 11.0 µM -17% | [4]; at 33.0 µM -6% | [4]; at 100.0 µM 7% | [5]; at 1.2 µM -15% | [5]; at 3.7 µM -22% | [5]; [17] -16% | [5]; at 11.0 µM -18% | [5]; at 33.0 µM -15% | [5]; [18] 8% | [5]; at 50.0 µM 24.8% | [5]; at 100.0 µM 25% | [6]; at 1.2 µM -37% | [6]; at 3.7 µM -35% | [6]; [17] -11% | [6]; at 11.0 µM -38% | [6]; at 33.0 µM -20% | [6]; [18] 6% | [6]; at 50.0 µM 33.1% | [6]; at 100.0 µM 35% | [7]; at 1.2 µM -25% | [7]; at 3.7 µM -25% | [7]; at 11.0 µM -27% | [7]; at 33.0 µM -21% | [7]; at 100.0 µM -4% | [8]; [17] 0% | [8]; [18] 23% | [8]; at 50.0 µM 67.9% | [9]; at 1.2 µM 0% | [9]; at 3.7 µM -4% | [9]; at 11.0 µM 3% | [9]; at 33.0 µM 18% | [9]; at 100.0 µM 26% | [10]; [17] 21% | [10]; [18] 42% | [10]; at 50.0 µM 46.9% | [11]; at 1.2 µM -11% | [11]; at 3.7 µM -18% | [11]; [17] 27% | [11]; at 11.0 µM -3% | [11]; at 33.0 µM 10% | [11]; at 100.0 µM 47% | [12]; at 1.2 µM -27% | [12]; at 3.7 µM -24% | [12]; at 11.0 µM -22% | [12]; at 33.0 µM -20% | [12]; at 100.0 µM -13% | [13]; at 1.2 µM -12% | [13]; at 3.7 µM -7% | [13]; at 11.0 µM -6% | [13]; at 33.0 µM 5% | [13]; at 100.0 µM 42% | [14]; at 1.2 µM -3% | [14]; at 3.7 µM 8% | [14]; at 11.0 µM 18% | [14]; at 33.0 µM 32% | [14]; at 100.0 µM 66% | [15]; [17] 7% | [15]; [18] 36% | [15]; at 50.0 µM 25% | [16]; at 1.2 µM -9% | [16]; at 3.7 µM -20% | [16]; at 11.0 µM -17% | [16]; at 33.0 µM -20% | [16]; at 100.0 µM 6%

CC(C)c1cc(C(C)C)c(O)c(C([O-])[O-])c1.CC(C)c1cc(C(C)C)c(O)c(C([O-])[O-])c1.CC(C)c1cc(C(C)C)c(O)c(C([OH2+])[OH2+])c1.CC(C)c1cc(C(C)C)c(O)c(C([OH2+])[OH2+])c1.[Cu+2].[Cu+2].[OH3+].[OH3+]
inactive: [1]; at 1.2 µM 5% | [1]; at 3.7 µM 12% | [1]; at 11.0 µM 26% | [1]; at 33.0 µM 61% | [2]; at 1.2 µM -2% | [2]; at 3.7 µM 4% | [2]; at 11.0 µM 20% | [2]; at 33.0 µM 35% | [2]; at 100.0 µM 67% | [3]; at 1.2 µM 1% | [3]; at 3.7 µM 0% | [3]; at 11.0 µM 4% | [3]; at 33.0 µM 11% | [3]; at 100.0 µM 21% | [4]; at 1.2 µM -2% | [4]; at 3.7 µM 6% | [4]; at 11.0 µM 18% | [4]; at 33.0 µM 56% | [5]; at 1.2 µM 5% | [5]; at 3.7 µM 8% | [5]; [17] 5% | [5]; at 11.0 µM 21% | [5]; at 33.0 µM 65% | [5]; [18] 31% | [5]; at 50.0 µM 39.8% | [6]; at 1.2 µM 7% | [6]; at 3.7 µM 18% | [6]; [17] 1% | [6]; at 11.0 µM 36% | [6]; at 33.0 µM 52% | [6]; [18] 27% | [6]; at 50.0 µM 38.1% | [7]; at 1.2 µM 5% | [7]; at 3.7 µM 14% | [7]; at 11.0 µM 29% | [7]; at 33.0 µM 64% | [8]; [17] -9% | [8]; [18] 40% | [8]; at 50.0 µM 43% | [9]; at 1.2 µM 3% | [9]; at 3.7 µM 9% | [9]; at 11.0 µM 34% | [9]; at 33.0 µM 58% | [10]; [17] 3% | [10]; [18] 12% | [10]; at 50.0 µM 53.2% | [11]; at 1.2 µM 1% | [11]; at 3.7 µM 9% | [11]; [17] 4% | [11]; at 11.0 µM 19% | [11]; at 33.0 µM 47% | [11]; [18] 1% | [12]; at 1.2 µM -4% | [12]; at 3.7 µM -2% | [12]; at 11.0 µM 32% | [13]; at 1.2 µM 2% | [13]; at 3.7 µM 15% | [13]; at 11.0 µM 29% | [13]; at 33.0 µM 60% | [14]; at 1.2 µM -11% | [14]; at 3.7 µM -19% | [14]; at 11.0 µM 27% | [15]; [17] -12% | [15]; [18] 59% | [15]; at 50.0 µM 38.2% | [16]; at 1.2 µM 2% | [16]; at 3.7 µM 10% | [16]; at 11.0 µM 34% | [16]; at 33.0 µM 57%
active: [1]; at 100.0 µM 92% | [4]; at 100.0 µM 91% | [5]; at 100.0 µM 94% | [6]; at 100.0 µM 76% | [7]; at 100.0 µM 93% | [9]; at 100.0 µM 83% | [11]; at 50.0 µM 96.7% | [11]; at 100.0 µM 70% | [12]; at 33.0 µM 70% | [12]; at 100.0 µM 93% | [13]; at 100.0 µM 93% | [14]; at 33.0 µM 78% | [14]; at 100.0 µM 93% | [16]; at 100.0 µM 87%

CN(Cc1cnc2nc(N)nc(N)c2n1)c1ccc(C(=O)N[C@@H](CCC(=O)O)C(=O)O)cc1
active: [1]; at 100.0 µM 85% | [5]; [18] 82% | [5]; at 50.0 µM 88.6% | [5]; at 100.0 µM 85%
inactive: [1]; at 1.2 µM -2% | [1]; at 3.7 µM -1% | [1]; at 11.0 µM 8% | [1]; at 33.0 µM 41% | [2]; at 1.2 µM -1% | [2]; at 3.7 µM -3% | [2]; at 11.0 µM -3% | [2]; at 33.0 µM 6% | [2]; at 100.0 µM 24% | [3]; at 1.2 µM -2% | [3]; at 3.7 µM -4% | [3]; at 11.0 µM -5% | [3]; at 33.0 µM 1% | [3]; at 100.0 µM 21% | [4]; at 1.2 µM -1% | [4]; at 3.7 µM -3% | [4]; at 11.0 µM -4% | [4]; at 33.0 µM 1% | [4]; at 100.0 µM 28% | [5]; at 1.2 µM -2% | [5]; at 3.7 µM 1% | [5]; [17] -2% | [5]; at 11.0 µM 6% | [5]; at 33.0 µM 38% | [6]; at 1.2 µM 1% | [6]; at 3.7 µM 2%
